Test results taken from PubChem BioAssay.
The source made the active and inactive calls.

assay: PSAC antagonists in infected red cells, primary screen, cell-based, P. falciparum Indochina, OD700, 18 h (AID 1157); conditions: P. falciparum Indochina infected erythrocytes, osmotic lysis OD700, 18 h; higher = more signal, called active from +8 up or from −8 down

Structure (SMILES)	z-score
C=CC[C@@H]1C=C[C@H](ON=C(C)CCC(=O)OC[C@H]2O[C@H](c3ccccc3)C=C[C@@H]2Oc2ccc(OC)cc2)[C@@H](CO)O1	0.637 (inactive)
CCOC(=O)[C@H](CC(C)C)NC(=O)CCC1CC(OC(=O)NCc2cccc3ccccc23)CC2(CCCC(COC(=O)NCCCN3CCCC3=O)O2)O1 (stereo partly specified)	0.295 (inactive)
CCCCC#C[C@@H]1C=C[C@H](Oc2ccc(C(=O)OC)cc2)[C@@H](COC(=O)OCC)O1	0.0033 (inactive)
COC(=O)[C@@H]1CC[C@H](C)[C@@H](c2ccc(C)cc2)N1C(=O)c1ccc(C=NO[C@@H]2O[C@H](COC(C)=O)[C@@H](OC(C)=O)[C@H](OC(C)=O)[C@H]2OC(C)=O)cc1	-1.79 (inactive)
C=CC[C@@H]1C=C[C@H](ON=C[C@@H](C)[C@H](OCc2ccccc2)C(C)C)[C@@H](CO)O1	0.197 (inactive)
COC(=O)CC=C[C@@H](C)[C@@H](C=NOCC[C@@H]1C=C[C@H](OC(C)=O)[C@@H](COC(C)=O)O1)OC	0.171 (inactive)
CC(CCN1CCCCc2nc(C)c(C)cc21)=NO[C@H](C)c1cn([C@H](CO)Cc2ccccc2)nn1	0.589 (inactive)
CC[C@@H](c1ccccc1)n1c(=O)n2n(c1=O)[C@H]1[C@H](O)[C@@H]3O[C@@H]3C(=NOC[C@@H](O)COCc3ccco3)[C@H]1CC2	-0.381 (inactive)
C#CCCCON=C1[C@H]2CCn3c(=O)n(-c4ccccc4)c(=O)n3[C@H]2[C@H](O)[C@@H]2O[C@H]12	-2.27 (inactive)
CC(C)=CCCC(C)=CCON=C1C[C@@H](O)[C@@H](O)[C@@H]2[C@@H]3C(=O)N(Cc4ccccc4)C(=O)[C@@H]3CC[C@@H]12	-0.0646 (inactive)

assay: modulators of S6 phosphorylation in cells, primary screen, cell-based, A549, cytoblot, luminescence, serum-stimulated (AID 1158); conditions: A549 phospho-S6 cytoblot, 5 h, higher = more signal;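 further: serum-stimulated A549 lung adenocarcinoma cells; signal is phosphorylated S6 detected by cytoblot immunostaining with HRP secondary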

Structure (SMILES)	z-score
C#CCCCON=C1C[C@@H](O)[C@@H](O)[C@@H]2[C@@H]3C(=O)N(Cc4ccccc4)C(=O)[C@@H]3CC[C@@H]12	-0.507
CCCNC(=O)OC[C@H]1O[C@H](CCON=C(C)CCC(=O)OC[C@H]2O[C@H](c3ccccc3)C=C[C@@H]2Oc2ccc(OC)cc2)C=C[C@@H]1Oc1ccc(OC)cc1	-0.441
CO[C@H]1COC(=O)[C@@H](C)COC(=O)[C@H](C)NC(=O)CC=C[C@H]1C	-0.144
C[C@@H](c1ccccc1)N1C(=O)[C@H]2[C@H]3[C@H](O)[C@H](O)CC(=O)[C@H]3CC[C@H]2C1=O	0.297
CO[C@H]1COC(=O)CC=C[C@@H](C)[C@H](NS(=O)(=O)c2ccc(C)cc2)COC(=O)CCC[C@@H]1C	-0.56
CO[C@@H]1COC(=O)[C@H](CCSC)NC(=O)CC=C[C@@H](C)COC(=O)[C@H](C)NC(=O)CC=C[C@H]1C	0.399
CCC(=O)[C@@]1(O)C(=O)N2C(=C3C(=O)OCC[C@@H]31)N(Cc1ccccc1)C(C)=C(C(=O)OC)[C@H]2c1ccccc1	-0.131
CCOC(=O)[C@H](CC(C)C)NC(=O)CCC1CC(OC(=O)NCCc2ccc(F)cc2)CC2(CCCC(COC(=O)NCCOc3ccccc3)O2)O1 (stereo partly specified)	0.45
CCCNC(=O)OC[C@H]1O[C@H](CCON=C(C)CCN2CCCc3nc(C)c(C)cc32)C=C[C@@H]1Oc1ccc(OC)cc1	-0.546
O=C1CCCC=C1C(O)CCOC(c1ccccc1)(c1ccccc1)c1ccccc1 (stereo unspecified)	-0.0632
CCCNC(=O)OC[C@H]1O[C@H](CCON=Cc2ccc(C(=O)N3[C@H](c4ccc(C)cc4)[C@@H](C)CC[C@H]3C(=O)OC)cc2)C=C[C@@H]1Oc1ccc(OC)cc1	-0.619
C[C@@H]1CC[C@H]2C(=O)O[C@@H](Cc3ccccc3)CN2[C@H]1c1ccc(Br)cc1	-0.536
Cc1cc2c(nc1C)CCCCN2CC(C)ON=C1[C@H]2CCn3c(=O)n(-c4ccccc4)c(=O)n3[C@H]2[C@H](O)[C@@H]2O[C@H]12 (stereo partly specified)	0.0162
C#CCCCON=C1C[C@@H](O)[C@@H](O)[C@@H]2[C@@H]3C(=O)N(c4ccc(F)cc4F)C(=O)[C@@H]3CC[C@@H]12	-0.404
CCOC(=O)NN=C1C[C@@H](O)[C@@H](O)[C@@H]2[C@@H]3C(=O)N(c4cccc(Oc5ccccc5)c4)C(=O)[C@@H]3CC[C@@H]12	-0.142
CO[C@@H]1COC(=O)[C@H](CCSC)NC(=O)CC=C[C@@H](C)COC(=O)CCC[C@H]1C	0.016
O=c1n(-c2ccccc2)c(=O)n2n1CC[C@@H]1C(=NOCc3ccccc3)[C@H]3O[C@H]3[C@@H](O)[C@@H]12	-0.302
C[C@@H](c1ccccc1)N1C(=O)[C@H]2[C@H]3[C@H](O)[C@H](O)CC(=NO[C@@H]4O[C@H](CO)[C@@H](O)[C@H](O)[C@H]4O)[C@@H]3CC[C@H]2C1=O	-0.689

Structure (SMILES)	z-score
CC(C)=CCCC(C)=CCON=C1C[C@@H](O)[C@@H](O)[C@@H]2[C@@H]3C(=O)N(c4ccc(F)cc4F)C(=O)[C@@H]3CC[C@@H]12	-0.718
Cc1ccc(S(=O)(=O)OC[C@H]2CN3[C@H](c4ccc(Br)cc4)[C@@H](C)CC[C@H]3C(=O)O2)cc1	0.0084
CC(C)CON=C1C[C@@H](O)[C@@H](O)[C@@H]2[C@@H]3C(=O)N(C[C@@H]4CCCO4)C(=O)[C@@H]3CC[C@@H]12	0.324
CC(C)=NOC[C@@H](C)[C@H](OCc1ccccc1)C(C)C	0.453
CO[C@H](C1CCCCC1)[C@H](C)C=CCC(=O)OCCCc1ccccc1	-0.285
CCOC(=O)[C@H](CC(C)C)NC(=O)CCC1CC(OC(=O)NCc2ccc3c(c2)OCO3)CC2(CCCC(COC(=O)NCc3cccc(C(F)(F)F)c3)O2)O1 (stereo partly specified)	0.427
CC(C)=CCCC(C)=CCON=C1C[C@@H](O)[C@@H](O)[C@@H]2[C@@H]3C(=O)N(C(C)(C)C)C(=O)[C@@H]3CC[C@@H]12	-0.227
CCOC(=O)[C@H](Cc1ccccc1)NC(=O)CCC1CC(OC(=O)NCCc2ccc(F)cc2)CC2(CCCC(COC(=O)NCCc3ccccc3OC)O2)O1 (stereo partly specified)	0.392
C=CC[C@@H]1C=C[C@H](ON=C(C)CCC(=O)OC[C@H]2O[C@H](c3ccccc3)C=C[C@@H]2Oc2ccc(OC)cc2)[C@@H](CO)O1	-0.0785
CCOC(=O)[C@H](CC(C)C)NC(=O)CCC1CC(OC(=O)NCc2cccc3ccccc23)CC2(CCCC(COC(=O)NCCCN3CCCC3=O)O2)O1 (stereo partly specified)	0.285
CCCCC#C[C@@H]1C=C[C@H](Oc2ccc(C(=O)OC)cc2)[C@@H](COC(=O)OCC)O1	0.164
COC(=O)[C@@H]1CC[C@H](C)[C@@H](c2ccc(C)cc2)N1C(=O)c1ccc(C=NO[C@@H]2O[C@H](COC(C)=O)[C@@H](OC(C)=O)[C@H](OC(C)=O)[C@H]2OC(C)=O)cc1	1.02
C=CC[C@@H]1C=C[C@H](ON=C[C@@H](C)[C@H](OCc2ccccc2)C(C)C)[C@@H](CO)O1	-0.544
COC(=O)CC=C[C@@H](C)[C@@H](C=NOCC[C@@H]1C=C[C@H](OC(C)=O)[C@@H](COC(C)=O)O1)OC	-0.801
CC(CCN1CCCCc2nc(C)c(C)cc21)=NO[C@H](C)c1cn([C@H](CO)Cc2ccccc2)nn1	-0.286
CC[C@@H](c1ccccc1)n1c(=O)n2n(c1=O)[C@H]1[C@H](O)[C@@H]3O[C@@H]3C(=NOC[C@@H](O)COCc3ccco3)[C@H]1CC2	0.225
C#CCCCON=C1[C@H]2CCn3c(=O)n(-c4ccccc4)c(=O)n3[C@H]2[C@H](O)[C@@H]2O[C@H]12	3.11
CC(C)=CCCC(C)=CCON=C1C[C@@H](O)[C@@H](O)[C@@H]2[C@@H]3C(=O)N(Cc4ccccc4)C(=O)[C@@H]3CC[C@@H]12	-0.444
